# An excerpt weighted towards active compounds, which were near 11% of everything screened.
# HEK cytotox – HEK 293 cell cytotoxicity; HEK 293 viability, ATP luminescence (CellTiter-Glo), 48-72 h; Potency, µM (top dose mostly 115 µM), inactives show top-dose activity change, negative = cytotoxicity, usual class: inhibitors; 94,000 tested, 6.6% active; also: % is scaled to controls: 0 for no effect and ±100 for the full control effect; nearly all actives have a fitted effect of over 60% in size
#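 HEK 293 cells at 250 cells/well were exposed to compounds by pintool transfer for 48 or 72 hr at 37 degree Celsius, 5% CO2. Viability was read as ATP-coupled luminescence with CellTiter-Glo after 10 min at room temperature.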
# NIH3T3 tox – NIH 3T3 cell cytotoxicity; 94,000 tested, 4.3% active; AID 1345082; NIH 3T3 viability, CellTiter-Glo ATP luminescence, 48-72 h; Potency, µM (series often up to 96.7 µM), without a hit: at the highest dose activity change, negative = cytotoxicity, most hits filed as inhibitors; also: % is scaled to controls: 0 for no effect and ±100 for the full control effect; nearly all actives have a fitted effect of over 55% in size
#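 ATP-dependent luminescence (CellTiter-Glo) served as the viability signal for NIH 3T3 cells treated with compound for 48 or 72 hr at 37 °C.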
# NPR1 antag – blocks ANP-stimulated signaling of human Npr1 receptor; HEK293 hNpr1 GloSensor cGMP, ANP-stimulated luminescence; Potency, µM (series often up to 46.3 µM), for inactives: at the highest dose activity change, negative = inhibition, hits mostly inhibitors; 76,000 tested, 1.6% active; AID 1347048; calls by dose curve; also: % is scaled to controls: 0 for no effect and ±100 for the full control effect; nearly all actives have a fitted effect of over 60% in size
#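 Compound pre-incubated 30 min at room temperature on GloSensor-loaded HEK293 cells stably carrying hNpr1 and the pGS-40F cGMP biosensor. Stimulation uses hNppA at 0.1 nM final; luminescence is taken at baseline and 20 min post-agonist.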
# FLuc inh – Photinus pyralis luciferase inhibition. AID 1347043. Potency, µM (top dose mostly 115 µM), usual class: inhibitors. purified P. pyralis luciferase, luminescence, biochemical. 76,000 tested, 2.5% active. P08659; also: % is scaled to controls: 0 for no effect and ±100 for the full control effect; nearly all actives have a fitted effect of over 65% in size
# Target sequence (P08659 whole entry, looked up): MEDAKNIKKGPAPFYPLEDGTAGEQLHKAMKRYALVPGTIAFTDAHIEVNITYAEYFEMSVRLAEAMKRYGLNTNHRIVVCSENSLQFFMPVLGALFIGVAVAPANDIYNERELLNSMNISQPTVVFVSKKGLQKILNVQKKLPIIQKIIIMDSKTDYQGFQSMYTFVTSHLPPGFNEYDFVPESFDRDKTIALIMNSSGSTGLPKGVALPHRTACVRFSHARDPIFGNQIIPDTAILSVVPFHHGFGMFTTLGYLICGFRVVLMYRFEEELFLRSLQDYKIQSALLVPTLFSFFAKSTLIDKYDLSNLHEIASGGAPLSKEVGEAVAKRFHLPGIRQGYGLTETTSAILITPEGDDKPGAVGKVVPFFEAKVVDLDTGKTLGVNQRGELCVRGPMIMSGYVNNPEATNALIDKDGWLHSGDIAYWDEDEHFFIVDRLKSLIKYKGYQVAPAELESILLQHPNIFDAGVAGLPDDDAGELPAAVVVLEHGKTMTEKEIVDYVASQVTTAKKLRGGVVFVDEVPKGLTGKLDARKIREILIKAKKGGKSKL
#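 Purified 10nM P. pyralis luciferase with 10uM D-luciferin and 10uM ATP in 50mM Tris acetate pH 7.5, 10mM Mg acetate, 0.01% Tween-20, 0.05% BSA. qHTS titration; luminescence read by CCD imager.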
# NPR1 antag cnf – hNpr1 antagonism, confirmation assay. shares compounds with NPR1 antag. HEK293 hNpr1 cGMP GloSensor luminescence, ANP-stimulated. Potency, µM (doses to about 57.6 µM), for the others: at the highest dose activity change, negative = inhibition, usual class: inhibitors. 1,400 tested, 76% active; calls by dose curve; also: nearly all actives have a fitted effect of over 70% in size
# NPR2 antag – antagonizes human Npr2, subtype selectivity check; shares compounds with NPR1 antag; AID 1347046; Potency, µM (highest dose often 57.6 µM), for the others: top-dose activity change, negative = inhibition, actives largely listed as inhibitors; 1,400 tested, 67% active; HEK293 hNpr2 GloSensor cGMP luminescence, CNP-stimulated; calls by dose curve; also: nearly all actives have a fitted effect of over 70% in size
# FLuc inh counter – FLuc enzyme inhibition, Npr1 counter-screen; shares compounds with NPR1 antag; purified FLuc enzyme, luminescence, Km substrate; 1,400 tested, 0.7% active; Potency, µM (top dose mostly 57.6 µM), for inactives: at the highest dose activity change, negative = inhibition, hits mostly inhibitors; also: 0% is about no effect
# GloSensor cGMP – counter-screen for Npr1 antagonists: GloSensor control cell line. HEK293 GloSensor cGMP, SNP-stimulated, luminescence. 1,400 tested, 69% active. AID 1347051. shares compounds with NPR1 antag. Potency, µM (titrated, usually from 57.6 µM), without a hit: at the top dose activity change, negative = inhibition, hits mostly inhibitors; calls by dose curve; also: % is scaled to controls: 0 for no effect and ±100 for the full control effect; nearly all actives have a fitted effect of over 70% in size
# Numbers without * were called inactive; i = inactive; u = inconclusive; x = no result given; [ ] = remark or other dose. Unless noted, calls follow the shape of the dose curve; as a rule, active = well fitted curve in the direction sought with a large enough effect; inconclusive = small, poorly fitted or top-dose-only effect, or another doubt; inactive = no such curve, though single readings can be large; an effect the other way counts as inactive or inconclusive. Potency is read from the fitted curve at half-maximal effect.
SMILES,HEK cytotox,NIH3T3 tox,NPR1 antag,FLuc inh,NPR1 antag cnf,NPR2 antag,FLuc inh counter,GloSensor cGMP
CCC1(N2CCN(S(=O)(=O)c3ccc(Cl)cc3C)CC2)CCN(C(=O)C(C)C)C1 (centres undefined),u,u,u,i,x,x,x,x
O=C(NC1CCCN(Cc2ccc(-c3cncnc3)cc2)C1)c1ccc(Cl)nc1 (centres undefined),u,-23.9%,x,x,x,x,x,x
COc1ccc(CC(=O)N2CCCN(c3cc(-c4ccc(OC)cc4)[nH]n3)CC2)cc1,u,u,u,i,u,u,0.4%,-19.4%
COc1ccc(C(=O)N2CCC3(CC2)NC(=O)N(Cc2ccc(F)cc2)C3=O)cc1F,u,u,12.6µM*,i,19.3µM*,21.7µM*,3.3%,21.7µM*
COc1ccc(C(=O)N2CCN(c3cc(-c4ccc(Cl)cc4)[nH]n3)CC2)cc1F,u,u,11.2µM*,i,13.7µM*,19.3µM*,0.4%,10.9µM*
COCCN1C(=O)c2ccccc2C(C(=O)Nc2cc(C)ccc2OC)C12CCCCC2 (centres undefined),u,-15.6%,u,i,21.7µM*,12.2µM*,-2.8%,7.8%
CN(C)CC1(O)CCC2(CCN(C(=O)c3[nH]nc4c3CCc3ccccc3-4)CC2)CC1,-3.7%,-13.7%,1.6%,i,x,x,x,x
C[S+](=O)([O-])NCCn1ccc2cc(OC3CCN(c4ncc(F)cn4)CC3)cnc21,u,u,22.4µM*,i,19.8µM*,28µM*,-0.6%[86.2 µM],22.2µM*
O=C(Nc1ccc(F)cc1)C1CCc2nc(N3CCN(C(=O)C4CCC4)CC3)sc2C1 (centres undefined),10µM*,u,3.55µM*,i,7.69µM*,10.9µM*,-20.2%,9.68µM*
CC1=C[C@@H](CN(C)Cc2cccnc2)[C@H](C(C)C)C[C@H]1Cc1nnc(-c2ccc([N+](=O)[O-])cc2)o1,22.4µM*,15.8µM*,20µM*,i,15.3µM*,17.2µM*,0.8%,12.2µM*
CN1CC(=O)N(C2CCCNCC2)Cc2c1ncnc2N1CCc2ccccc2C1 (centres undefined),1.5%,-9.5%,x,x,x,x,x,x
CN(Cc1ccc(-c2ccccc2)cc1)C(=O)Nc1ccccc1,u,-19.8%[138 µM],u,i,x,x,x,x
CC1=C[C@@H](CN2CCOCC2)[C@H](C(C)C)C[C@H]1Cc1nnc(-c2ccncc2)o1,u,u,u,i,u,-27.0%[86.2 µM],2.5%[86.2 µM],-16.2%[86.2 µM]
CNC(C)c1ccc(OC(F)(F)F)cc1 (centres undefined),i,i,x,x,x,x,x,x
O=C(NCc1ccc(F)c(F)c1)C1CCc2nnc(-c3cccc(C(F)(F)F)c3)n21 (centres undefined),u,-24.8%,x,x,x,x,x,x
O=C(C1CCCN1C(=O)Cc1cccc(Cl)c1)N1CCC(N2Cc3ccccc3C2=O)CC1 (centres undefined),u,-13.1%,x,x,x,x,x,x
Cc1cccc2c1nc1n2[C@@H](CNS(=O)(=O)Cc2ccccc2)COC1,u,u,35.5µM*,i,28µM*,28µM*,-0.4%[86.2 µM],28µM*
Cc1ncnc(N2CCC3(CC2)CC(=O)N(CCCc2ccccc2)C3)c1C,u,u,4.47µM*,i,5.44µM*,6.85µM*,-0.4%,5.44µM*
COc1ccc(-c2cc(N3CCN(C(=O)c4ccccc4Br)CC3)n[nH]2)cc1,u,u,u,i,x,x,x,x
Cc1cc(OCCN2CCOCC2)c(C)c2c1CC[C@@H]([C@H](C)C(=O)N1CCCCC1)C2,20µM*,u,17.8µM*,i,39.6µM*,35.3µM*,1.6%[86.2 µM],u
COC1CCN(C(=O)Cc2c[nH]c3ncc(-c4ccccc4)cc23)CC1,-1.3%[172 µM],u,-3.0%[70.6 µM],u,x,x,x,x
CC(C)c1ccc(CNC(=O)c2ccc(CN3C(=O)NC4(CCOCC4)C3=O)cc2)cc1,u,u,7.08µM*,i,19.3µM*,19.3µM*,-2.4%,15.3µM*
Cn1nc2n(c1=O)CCN(S(=O)(=O)Cc1ccccc1)CC2,4.6%,3.8%,x,x,x,x,x,x
COc1ccccc1-c1ccc(C(=O)N2CCC(NC(=O)N(C)C)CC2)cc1,0.1%,-14.1%,x,x,x,x,x,x
O=C(c1ccccc1Br)N1CCN(c2cc(-c3ccc(Cl)cc3)[nH]n2)CC1,u,25.1µM*,2.51µM*,i,19.3µM*,19.3µM*,-0.3%,12.2µM*
SMILES,HEK cytotox,NIH3T3 tox,NPR1 antag,FLuc inh,NPR1 antag cnf,NPR2 antag,FLuc inh counter,GloSensor cGMP
Cc1cc(C)cc(NC(=O)Cn2c(N3CCOCC3)nc(C)cc2=O)c1,u,-22.8%,3.3%,i,x,x,x,x
Cc1noc(C)c1C(=O)N1CCC2(CC1)CC(c1cccc(C(F)(F)F)c1)=NO2,-14.1%,-27.2%,x,x,x,x,x,x
O=C(Nc1cccc(-c2ccco2)c1)C1CCN(Cc2ccc(CO)o2)CC1,u,-30.0%,-15.3%,i,x,x,x,x
CSc1ccc(-c2cccc(CN3CCC(NC(=O)C4CC4)CC3)c2)cc1,-23.6%,-28.3%,x,x,x,x,x,x
Cc1noc(-c2cn(C3CCN(C(=O)C4(c5ccccc5)CC4)CC3)nn2)n1,-9.7%,-36.7%,-0.1%,i,x,x,x,x
Cc1ncsc1C(=O)N1CCNc2cnc(Nc3cccc(F)c3)nc2C1,u,u,14.1µM*,i,12.5µM*,17.7µM*,-1.3%[86.2 µM],11.1µM*
Cc1nn2c(c1-c1ccccc1OCc1ccccc1)N(CC1CC1)CCC2,u,u,7.08µM*,i,6.27µM*,31.4µM*,-3.7%[86.2 µM],5.59µM*
O=C(NCc1ccc2c(c1)OCO2)c1csc(N2CCN(c3ccc(F)cc3)CC2)n1,28.2µM*,u,10µM*,i,8.62µM*,10.9µM*,-0.8%,9.68µM*
COc1ccc(CNC(=O)CC[C@]23CC[C@](C)(O)C[C@H]2C(C)(C)C[C@@H]3NCc2ccccn2)cc1,u,0.1%,2.2%,i,x,x,x,x
Cc1nn2c(c1-c1ccccc1Oc1ccccc1)N(CC1CC1)CCC2,28.2µM*,31.6µM*,u,i,39.6µM*,35.3µM*,-11.0%[86.2 µM],39.6µM*
Cc1cccc(-n2ncc3c2CCCC3NC(=O)CCC(F)(F)F)c1C (centres undefined),u,-27.3%,u,i,24.3µM*,u,2.1%,24.3µM*
COc1cccc(C(=O)N2CCN(c3cc(-c4ccc(Cl)cc4)[nH]n3)CC2)c1OC,u,u,11.2µM*,i,21.7µM*,21.7µM*,3.6%,17.2µM*
COc1ccc(S(=O)(=O)N2CCc3c(C(=O)NCc4cccc(F)c4)cccc32)cc1,u,-25.2%,u,i,u,u,-12.8%,u

# Screening results from PubChem.
